# CaV13 ICDI inh: Disruptors of the CACNA1D IQ motif to Ca2+-dependent inactivation inhibitor domain association, primary screening, Förster resonance energy transfer in intact living …; hit rate 0.098% among 340,000; HEK cells, CFP/YFP FRET ICDI-IQ, plate reader, 10 min; percent FRET-ratio fall versus neutral wells; AID 743397; inhibition, % at 12.3 µM;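 active = mean replicate inhibition of at least 30% and at least 1% of replicates passing that level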;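 also: 0% = median of the neutral control wells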
# Exocytosis inh: blocks lytic granule exocytosis; TALL-104 LAMP-1 surface exposure, flow cytometry; cells stimulated with thapsigargin and PMA; inhibition, % at 10 µM; hit rate 0.66% among 360,000;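 active = inhibition above about 55%, limit read from the data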
# VLA-4 inh: inhibition in a human VLA-4 binding assay | P13612 | VLA-4 expressing cells, ligand binding flow cytometry | inhibition, % (about 7 µM as worked out from the volumes in the protocol) | hit rate 0.2% among 330,000 | AID 2557; in the data active = inhibition above about 50%
# ABCB6 inh 2: blocks the human ABCB6 transporter; K562-ABCB6 porphyrin accumulation, flow cytometry, 1 h; active compounds read low; fluorescence ratio to DMSO, % at 10 µM; hit rate 0.19% among 360,000; AID 602162;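 active = fluorescence ratio to DMSO below 75%, the collection mean minus 3 SD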;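 also: signal is porphyrin accumulated inside mitochondria; 100% equals median channel fluorescence of DMSO control wells; lower ratio means ABCB6 inhibition with less porphyrin fluorescence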
# VLA-4 mod pick: confirmation of allosteric modulators of human VLA-4 integrin | shares compounds with VLA-4 inh | AID 2813 | hit rate 2% among 1,300 | U937 cells, HUTS-21 LIBS mAb binding, flow cytometry; LDV ligand present at threefold Kd | inhibition, % at 6.7 µM; in the data active = inhibition above about 40%;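 also: 0% = ligand without compound and 100% = no ligand background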
# Starred values were filed as active, the others as inactive; nt = no result given. The list is not random: actives were taken first. Their share in the collection is about 1.1%.
SMILES,CaV13 ICDI inh,Exocytosis inh,VLA-4 inh,ABCB6 inh 2,VLA-4 mod pick
CC(C)[C@H](NC(=O)OCc1ccccc1)C(=O)NCc1ccccc1,-5,0,42,94,-17
CC1(C)C(C(=O)OCC(Cl)(Cl)Cl)N2C(=O)C(NC(=O)Cc3ccccc3)C2S1=O (stereo not given),-21,-6,4,96,nt
O=C(CCc1c[nH]c2ccccc12)Nc1ccc(Nc2cccnc2)c(Br)c1,-1,nt,nt,nt,nt
Cc1c(C)c2ccc(OCc3ccc(C(=O)O)o3)c(C)c2oc1=O,-4,-4,-2,84,nt
CC(C)c1ccccc1-n1c(SCC(=O)N2CCc3ccccc3C2)nc2ccccc2c1=O,15,14,55*,91,8
Cc1ccc(S(=O)(=O)CCC(=O)OCc2ccc(S(=O)(=O)C(C)C)cc2)cc1,-1,-7,51*,99,3
O=C(Cn1c(=O)oc2ccccc21)Nc1ccc(Cl)cc1Cl,-20,-8,-9,98,-9
O=C(Nc1cccc(Cl)c1)Nc1ccccc1C(=O)O,-3,3,8,99,-6
COC(=O)C1=C(C)N(Cc2cccc(C(F)(F)F)c2)C(=NCc2ccc(OC)cc2)NC1c1ccccc1C(F)(F)F (stereo not given),-2,nt,nt,nt,nt
O=C(COC(=O)c1ccc(O)cc1)Nc1ccccc1,-18,-15,-16,95,2
Cc1cc2nc3c(c(=O)n2[nH]1)CCCC3,-6,4,91*,102,2
COc1ccc(CC(N)c2csc(NC(=O)c3ccc(OC)cc3)n2)cc1 (stereo not given),-12,-5,nt,95,nt
CN1OC[C@@H]2CN(C(=O)C3CCCCC3)[C@H](c3ccc(N4CCCCC4)cc3)C[C@@H]21,-3,nt,nt,nt,nt
CC(C)c1[nH]nc2c1C(c1ccccc1)N(c1ccccc1)C2=O (stereo not given),-2,nt,nt,nt,nt
C=CCNC(=O)COc1ccc(N(C)S(=O)(=O)c2ccc(NC(C)=O)cc2)cc1,-6,2,0,100,nt
COc1ccccc1CC(=O)N1CCN(S(=O)(=O)c2ccccc2F)CC1,-5,4,52*,99,-7
COc1ccccc1CC(=O)N1CCN(S(=O)(=O)c2ccccc2)CC1,-5,-5,-6,94,nt
COc1ccc2c(c1)[nH]c1c(=O)n(CC3CCCO3)cnc12 (stereo not given),-4,-4,-13,92,nt
COC(=O)C[C@@H]1C[C@H]2c3cc(N(C)C)ccc3O[C@H]2[C@H](CO)O1,nt,-4,nt,99,nt
COc1ccc2sc(-c3ccccc3OC)c(-c3ccc(OCCN(C)C)cc3)c2c1,-7,24,nt,103,-4
Nc1ccn([C@@H]2O[C@H](CO)[C@@H](O)[C@@H]2O)c(=O)n1,-4,-3,53*,100,8
O=c1c2[nH]c3cccc(Cl)c3c2ncn1CC1CCCO1 (stereo not given),-15,-1,-21,95,9
CCOc1ccc(N(CC(=O)NCCSc2ccccn2)S(C)(=O)=O)cc1,nt,-1,10,102,nt
O=C(COC(=O)c1cccc(Cl)c1Cl)NC1CCCC1,-22,-8,6,88,nt
COc1cccc(-c2sc3ccccc3c2-c2ccc(OCCN(C)C)cc2)c1,-6,8,72*,98,44*
SMILES,CaV13 ICDI inh,Exocytosis inh,VLA-4 inh,ABCB6 inh 2,VLA-4 mod pick
Cc1ccc(C(=O)C2CCN(S(=O)(=O)c3c(C)noc3C)CC2)cc1,-20,-2,4,98,nt
Cn1cccc1/C=C1\SC(=Nc2ccc(O)cc2)NC1=O,-2,7,-5,97,nt
COCCCn1c2nc3ccccc3nc2c2c(=O)n(Cc3ccc(Cl)cc3)cnc21,nt,1,2,94,nt
O=C(c1ccccc1)c1ccc2nc(N3CCN(C(=O)c4ccco4)CC3)c3nncn3c2c1,-8,11,55*,101,-5
c1ccc(-c2nn3cnnc3c3ccccc23)cc1,-6,5,6,102,-3
S=C(NCCCc1ccccc1)Nc1ccccc1Cl,-5,-1,50*,105,19
Cc1cc(NC(=O)Cn2c(=O)oc3ccccc32)no1,-2,-9,4,99,0
